Shown are actives, neighbours in structure and some others; about 4% of the full set was active somewhere.
PK Bst: pyruvate kinase (B. stearothermophilus) modulation | purified pyruvate kinase, luminescence ATP production; ribose 5-phosphate activator present at AC10 | hit rate 1.2% among 51,000 | Potency, µM; in the data active means potency below about 11 µM; inconclusive means mostly about 12 µM to 25 µM;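 the screen sought inhibitors and activators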;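 further: scaled between full activation by ribose 5 phosphate and full inhibition by luteolin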
Tau fil binding: binders of human tau filaments; P10636; recombinant tau filaments, thioflavin S fluorescence, 15 h; filaments grown with octadecylsulfate alongside compound; Potency, µM (doses to about 57.1 µM), inactives show at the top dose activity change, negative = inhibition; hit rate 2% among 71,000; AID 596;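 further: on the % scale 0 is the no-effect control and ±100 the full control effect; actives lower thioflavin S fluorescence by blocking filaments or displacing dye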
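ThS-based fibril read: tau 1 uM final, inducer ODS 30 uM final, 37 C for 15 h, ex 450/em 510 nm.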
Caspase-1 inhib: allosteric or competitive inhibitors of human caspase-1; P29466; Caspase-1 enzyme, Ac-WEHD-AFC fluorogenic rate; Potency, µM (doses to about 57.5 µM), for inactives: at the top dose activity change, negative = inhibition, usual class: inhibitors; hit rate 0.03% among 75,000;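 further: plate controls were vehicle for no effect and no substrate for full effect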
Luciferase inh: blocks Photinus pyralis firefly luciferase activity; hit rate 2.2% among 72,000; purified firefly luciferase, luminescence, 8 min; Potency, µM (doses to about 57.1 µM), without a hit: at the top dose activity change, negative = inhibition, hits mostly inhibitors; AID 411; further: on the % scale 0 is the no-effect control and ±100 the full control effect; nearly all actives have a fitted effect of over 40% in size
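Luminescence read-out after 8 min at room temperature; enzyme reaction used luciferin plus 10 uM ATP (linear range) in imidazole buffer pH 7.2 with KCl, MgCl2, Tween 20 and BSA. Each sample was run as a titration.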
Casp7 inh: allosteric or competitive inhibitors of human caspase-7; P55210; recombinant caspase-7, Ac-DEVD-AFC fluorescence rate; Potency, µM (highest dose often 57.5 µM), inactives show top-dose activity change, negative = inhibition, actives largely listed as inhibitors; hit rate 0.02% among 75,000; AID 889; active means well fitted inhibition curve with a large enough effect in the main read-out, with a control signal flat, not every such curve was filed as active; inconclusive means small, poorly fitted or top-dose-only effect, or a change in a side signal; further: % of control where 0% means no effect
An asterisk follows results filed as active; i = inactive; ? = inconclusive; . = no result given; ! = repeats disagree; [ ] = dose if it differs, or a comment. Unless noted, the call rests on the fitted dose curve; in most records, active means well fitted curve in the direction sought with a large enough effect; inconclusive means small, poorly fitted or top-dose-only effect, or another doubt; inactive means no such curve, though single readings can be large; an effect the other way counts as inactive or inconclusive. Potency means the concentration at half of the fitted maximal effect.

SMILES	PK Bst	Tau fil binding	Caspase-1 inhib	Luciferase inh	Casp7 inh
COc1ccc(Cl)cc1C(=O)Nc1ccc2c(c1)OCO2	i	32%	-1%	13µM*	-2%
Cc1cc(C)n2nc(C(=O)Nc3ccc4c(c3)OCO4)nc2n1	.	32µM*	-7%	?	-20%
Cc1ccc(N2CN=c3s/c(=C\c4cccnc4)c(=O)n3C2)cc1	>26	.	.	-1%[25.5 µM]	.
Cn1c(=O)c2c(nc(/C=C\c3cccc(Cl)c3)n2C)n(C)c1=O	.	-1%	-1%	2%	-3%
OCCN1CCN(C(=S)c2ccc(Cl)c(Cl)c2)CC1	.	7%	0%	-26%	0%
Cn1c(=O)cnc2cnc(Nc3ccccc3)nc21	.	?	-1%	0%[11.4 µM]	-4%
OCc1ccccc1OCCOc1ccc(Cl)c2cccnc12	3.5*	24%	0%	-10%	-3%
Cc1cn2nc(N)c3ccccc3c2n1	8.8*	-1%	1%	-3%	0%
CN1CCc2c(sc3c2C(=O)NC(c2ccc(-c4cccc(Cl)c4)o2)N3)C1 (centres undefined)	.	1.3µM*	.	-2%	?
C#CCN1C(C)=C(C(=O)OC)[C@@H](c2cccc([N+](=O)[O-])c2)C(C(=O)OCC)=C1C	.	-30%	-2%	-4%	-2%
Nc1cc(Cl)c(N)c(Cl)c1	.	-7%	0%	.	1%
O=c1cc(-c2c(F)c(F)c(F)c(F)c2F)oc2c(F)c(F)c(F)c(F)c12	>11	16µM*	-1%	5%	-5%
CC(=O)Nc1ccc(N/C=C/C(=O)c2ccco2)cc1	i	0%	-14%	25µM*	-13%
CCN1c2ccccc2NC2N=C(OC)C(c3ccccc3)C21 (centres undefined)	.	32µM*	-4%	-1%	-3%
CC(C)(CO)[C@H](O)C(=O)NCCCO	.	-2%[25.6 µM]	-2%[25.7 µM]	-2%[25.5 µM]	2%[25.7 µM]
CCn1c2ccccc2c2nnc(SCc3ccc(C(=O)OC)o3)nc21	>57	32µM*	-5%	-1%	-5%
COc1cc(OC)cc(-c2nnc(Nc3nc4c(F)cccc4s3)o2)c1	>57	5%	-1%	0%	-1%
O.O.O.O.O.O.O.O=S(=O)([O-])[O-].[Co+2]	.	3.2µM*	-13%	.	-28%
NC(=O)c1ccsc1NC(=O)COc1ccccc1	i	-23%	-2%	20µM*	-4%
c1ccc(-c2noc(C3CCCCC3)n2)nc1	.	1%	-2%	?	-1%
CC(=O)O[C@]1(C)CC[C@]23CC1C(C)(C)C2CC[C@@H]3C (some centres undefined)	.	.	2%	.	1%
COC(=O)CCC(=O)c1oc2ccc(Br)cc2c1N	.	-2%	-3%	13µM*	-2%
N#C/C(C(N)=O)=c1/ccc2c(c1)N1C3=C(CCCC3)CC3CCCCC31N=2 (centres undefined)	.	5µM*	-11%	16µM*	-10%
c1ccc(Cc2nnc3sc(-c4ccco4)nn23)cc1	.	16µM*	-3%	0%	-13%
Cc1ccc(C(C)C)c(OCC(=O)Nc2ccc(Cl)cn2)c1	>57	31%	-1%	2%	0%
SMILES	PK Bst	Tau fil binding	Caspase-1 inhib	Luciferase inh	Casp7 inh
CCNc1ncc2nc(C)c(=O)n(Cc3cccs3)c2n1	.	3%	-16%	1%[11.4 µM]	-18%
Cc1cc(NC(=O)c2cccc(F)c2)ncc1NC(=O)c1ccco1	.	-1%	1%	16µM*	-1%
COc1ccc(Oc2ncc3nc(-c4cn(C)c5ccccc45)c(=O)n(C)c3n2)cc1	.	2%	?	-3%[11.4 µM]	-12%
CS(=O)(=O)N(CC(=O)Nc1ccc2c(c1)OCO2)Cc1ccc(Cl)cc1	>57	?	-8%	0%	-3%
NCCCCN	.	-4%	1%	-6%	0%
CCN(CC)C(=O)Oc1ccc2c(=O)c(-c3ccc(OC)cc3)coc2c1	>57	18%	-4%	-29%	-4%
COc1cc(O)c2c(=O)cc(-c3ccccc3)oc2c1	.	32µM*	-1%	-4%[11.4 µM]	-2%
Cc1oc(/N=C/c2c(O)ccc3ccccc23)c(C#N)c1C	.	2.5µM*	-15%	1%	-19%
Cc1cc(N)c2ccccc2[n+]1CCCCCCCCCC[n+]1c(C)cc(N)c2ccccc21	.	72%	0%	2%	0%
COc1ccc(-c2cc(-c3cc(F)ccc3O)[nH]n2)cc1OC	9.6*	83%	-4%	13µM*	-7%
Cc1n[nH]c(C)c1N1C(=O)c2cccc3cc(Br)cc(c23)C1=O	.	16µM*	0%	0%	-1%
N[C@@H]1CCN(O)C1=O	.	?	-2%	0%	1%
COc1ccc(OC)c(NC2=NC3(CCCC3)N=C(N)N2)c1	>57	3%	0%	0%	-1%
CN1CCN(c2ncnc3c2sc2nc(N4CCCC4)c4c(c23)CC(C)(C)OC4)CC1	.	.	1%	.	-2%
Cn1c(CCN2CCOCC2)nc2cc(NC(=O)COc3ccc(Cl)cc3)ccc21	>57	10%	-1%	4%	0%
O=C(Nc1ccc(OC(F)(F)F)cc1)C1=NCCN1	i	-5%	0%	10µM*	-2%
N=C1CCC[C@@H]1C(=S)SCCC(N)=O	.	7%[11.4 µM]	-3%[11.5 µM]	1%[11.4 µM]	0%[11.5 µM]
CC(C)(C)NC(=O)[C@@H]1C[C@H]2CCCC[C@@H]2CN1C[C@H](O)[C@H](Cc1ccccc1)NC(=O)[C@@H](CC(N)=O)NC(=O)c1ccc2ccccc2n1	.	-23%[25.6 µM]	0%[25.7 µM]	4%[25.5 µM]	-1%[25.7 µM]
CS(=O)(=O)Nc1cccc(-c2ccc3ncnc(N4CCOCC4)c3c2)c1	.	4%	-1%	2%[2.29 µM]	-2%
CC1Cc2ccccc2N1C(=O)CCS(=O)(=O)c1cccc2nonc12 (centres undefined)	>57	-8%	-1%	2%	-2%
CN(C)c1ccc(C(=O)Nc2nc3c(s2)CCCC3)cc1	.	58%	-8%	5µM*	-5%
NC(=O)c1cc(-c2ccccc2)nc(N2CCCCCC2)n1	>57	-16%	.	0%	?
c1coc(-c2nnc3sc(-c4cccs4)nn23)c1	9*	.	.	0%[25.5 µM]	.
Cc1nc(C)c(C(=O)Nc2nc3c(C)cccc3s2)o1	>57	32µM*	-6%	0%	-12%
O=C(Nc1cnn(C23CC4CC(CC(C4)C2)C3)c1)c1cnn2cccnc12	?	-5%	0%	2.5µM*	0%
SMILES	PK Bst	Tau fil binding	Caspase-1 inhib	Luciferase inh	Casp7 inh
O=C(O)CCC(=O)Nc1ccc2ccccc2c1	.	6%[11.4 µM]	6%[11.5 µM]	0%[11.4 µM]	-1%[11.5 µM]
Cc1c(C(=O)Nc2ccccc2)sc2nc(-c3ccccc3)cn12	i	190%	0%	-20%	-2%
c1ccc(-c2cccc(N3CCCC4(CCNCC4)C3)c2)cc1	.	?	-1%	?	1%
CC(C)CNS(=O)(=O)c1ccc(CCC(=O)N2CCN(Cc3ccccc3)CC2)cc1	>57	-7%	-2%	0%	1%
COc1ccc(C(=N/O)/C(=N/O)c2ccc(OC)cc2)cc1	.	-16%	-2%	1%	-2%
COc1cc(N=Nc2cccc(S(N)(=O)=O)c2)c2ccccc2c1N	.	1.6µM*	2%[11.5 µM]	-5%[11.4 µM]	-3%[11.5 µM]
O=C(Cn1nnc(-c2ccc(CN3CCOCC3)cc2)n1)N1CCCc2ccccc21	5.6*	8%	-2%	-1%	2%
NS(=O)(=O)c1ccc(N=Nc2cc3ccccc3c(C(=O)O)c2O)cc1	.	1.3µM*	2%[11.5 µM]	0%[11.4 µM]	-8%[11.5 µM]
CCN(CC)C[C@@H](O)CN1CCCCc2nc(C)c(C)cc21	.	.	0%[11.5 µM]	0%[11.4 µM]	0%[11.5 µM]
COc1cccc(OC)c1-c1nn2c(-c3ccccc3Cl)nnc2s1	7.3*	.	.	-1%[25.5 µM]	.
C[C@@H](SCc1ccccc1)C(=O)O	.	-3%[11.4 µM]	-2%[11.5 µM]	1%[11.4 µM]	1%[11.5 µM]
COc1ccc2c(c1)sc1nc(-c3ccccc3)cn12	0.055*	131%	-2%	0.063µM*	-3%
COc1ccc(NC(=O)C2CCC(=O)N2S(=O)(=O)c2ccc(C)cc2)c(OC)c1 (centres undefined)	11*	0%	0%	-1%	-1%

Assay outcomes from PubChem BioAssay.
